How the values were obtained:
Assay in all cases: DAPPL (digital affinity profiling via proximity ligation, sequencing); 10 mM Tris-HCl pH 7.5, 50 mM NaCl, 1 mM DTT, 4% glycerol, room temperature, 30 min; GST-TFs on glutathione beads, 16-mer random dsDNA library, 0.1% formaldehyde crosslink after washing; high values mean tight binding
Details in all cases: protein: recombinant; tags: N-terminal GST; dsDNA, one strand shown
FLI1 = biological target: T1, FLI1 (Homo sapiens, UniProt Q01543 1-452)
T1 sequence: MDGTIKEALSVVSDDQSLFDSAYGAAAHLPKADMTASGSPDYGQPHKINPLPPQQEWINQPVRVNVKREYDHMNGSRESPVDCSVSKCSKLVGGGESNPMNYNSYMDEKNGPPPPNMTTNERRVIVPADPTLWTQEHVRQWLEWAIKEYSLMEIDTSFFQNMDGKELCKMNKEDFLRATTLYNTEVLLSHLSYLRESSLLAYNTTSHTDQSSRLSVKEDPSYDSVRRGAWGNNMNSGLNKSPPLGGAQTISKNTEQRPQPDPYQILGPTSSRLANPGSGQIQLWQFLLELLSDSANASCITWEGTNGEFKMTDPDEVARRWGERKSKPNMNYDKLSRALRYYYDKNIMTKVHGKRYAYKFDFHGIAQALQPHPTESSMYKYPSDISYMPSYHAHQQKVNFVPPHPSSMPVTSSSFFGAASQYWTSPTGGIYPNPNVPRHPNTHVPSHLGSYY
Summary of the method: (§1)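 After expression in yeast as GST fusions, human transcription factors were bound to glutathione beads, DNA-barcoded and mixed with a tag-only sample. The pools were incubated with 200 nmole of a 16-mer random double-stranded DNA library in Tris/NaCl/DTT/glycerol buffer (30 min, room temperature), washed and crosslinked with 0.1% formaldehyde. Proximity ligation with BsaI/T4 ligase ran for 1 h at 37 °C, before PCR amplification and sequencing on an Illumina NextSeq500. Binding signal is a hexamer's read frequency for a factor divided by its frequency for the tag-only sample.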

ELK1 = biological target: T2, ELK1 (Homo sapiens, UniProt P19419 1-428)
T2 sequence: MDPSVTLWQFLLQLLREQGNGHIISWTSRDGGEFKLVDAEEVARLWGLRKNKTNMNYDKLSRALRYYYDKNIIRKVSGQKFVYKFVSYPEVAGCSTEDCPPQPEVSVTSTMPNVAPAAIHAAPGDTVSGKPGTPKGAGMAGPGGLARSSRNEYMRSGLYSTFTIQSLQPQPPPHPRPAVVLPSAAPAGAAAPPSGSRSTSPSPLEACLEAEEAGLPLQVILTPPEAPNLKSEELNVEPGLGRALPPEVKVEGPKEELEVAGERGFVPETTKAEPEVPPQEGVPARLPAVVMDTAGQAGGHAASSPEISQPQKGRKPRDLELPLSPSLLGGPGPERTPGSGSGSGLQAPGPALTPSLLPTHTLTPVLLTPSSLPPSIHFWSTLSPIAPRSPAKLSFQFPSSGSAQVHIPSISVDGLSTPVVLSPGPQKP
Summary of the method: as §1

GABPA = biological target: T3, GABPA (Homo sapiens, UniProt Q06546 1-454)
T3 sequence: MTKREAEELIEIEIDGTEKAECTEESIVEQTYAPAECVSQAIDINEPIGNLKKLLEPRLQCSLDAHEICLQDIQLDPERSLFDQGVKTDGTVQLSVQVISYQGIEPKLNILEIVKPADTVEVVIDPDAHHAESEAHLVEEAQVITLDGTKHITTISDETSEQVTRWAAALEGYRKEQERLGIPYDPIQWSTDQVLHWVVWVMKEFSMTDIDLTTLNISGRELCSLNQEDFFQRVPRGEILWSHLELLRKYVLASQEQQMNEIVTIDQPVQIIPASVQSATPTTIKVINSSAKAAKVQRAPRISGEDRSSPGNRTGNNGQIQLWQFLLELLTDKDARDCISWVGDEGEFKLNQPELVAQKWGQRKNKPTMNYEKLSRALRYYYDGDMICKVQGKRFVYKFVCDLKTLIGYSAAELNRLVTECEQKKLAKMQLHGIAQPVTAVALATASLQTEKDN
Summary of the method: as §1

ERG = biological target: T4, ERG (Homo sapiens, UniProt P11308 1-479)
T4 sequence: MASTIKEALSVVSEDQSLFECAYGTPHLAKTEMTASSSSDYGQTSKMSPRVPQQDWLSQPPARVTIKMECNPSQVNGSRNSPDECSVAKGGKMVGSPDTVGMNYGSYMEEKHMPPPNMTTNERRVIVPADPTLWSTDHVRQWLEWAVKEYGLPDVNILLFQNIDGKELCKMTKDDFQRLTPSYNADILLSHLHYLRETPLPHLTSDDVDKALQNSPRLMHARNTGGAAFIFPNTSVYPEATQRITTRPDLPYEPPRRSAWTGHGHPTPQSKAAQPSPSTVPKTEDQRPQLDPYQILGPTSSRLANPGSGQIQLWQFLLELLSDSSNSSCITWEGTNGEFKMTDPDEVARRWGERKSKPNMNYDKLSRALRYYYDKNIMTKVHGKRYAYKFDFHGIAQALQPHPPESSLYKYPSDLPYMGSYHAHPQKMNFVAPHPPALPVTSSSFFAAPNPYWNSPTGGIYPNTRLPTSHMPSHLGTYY
Summary of the method: as §1

ELF1 = ELF1 (Homo sapiens, UniProt P32519 1-619)
Sequence of ELF1 (P32519 whole entry): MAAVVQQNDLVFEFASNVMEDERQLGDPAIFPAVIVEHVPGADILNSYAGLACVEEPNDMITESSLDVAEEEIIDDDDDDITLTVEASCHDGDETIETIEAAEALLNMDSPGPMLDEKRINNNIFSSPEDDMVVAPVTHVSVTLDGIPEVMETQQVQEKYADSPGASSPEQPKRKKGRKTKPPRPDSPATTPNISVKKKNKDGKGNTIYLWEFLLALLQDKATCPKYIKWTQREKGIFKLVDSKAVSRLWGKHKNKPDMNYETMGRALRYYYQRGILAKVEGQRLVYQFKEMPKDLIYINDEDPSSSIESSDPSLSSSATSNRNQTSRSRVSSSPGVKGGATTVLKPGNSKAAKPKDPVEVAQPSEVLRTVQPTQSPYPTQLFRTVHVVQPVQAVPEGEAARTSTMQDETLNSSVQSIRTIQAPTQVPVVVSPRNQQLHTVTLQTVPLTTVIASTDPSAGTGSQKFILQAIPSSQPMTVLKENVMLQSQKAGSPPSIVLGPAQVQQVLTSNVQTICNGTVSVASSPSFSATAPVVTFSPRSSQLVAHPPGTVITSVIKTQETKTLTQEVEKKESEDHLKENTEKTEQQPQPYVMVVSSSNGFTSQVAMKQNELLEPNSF
Summary of the method: as §1

SPIB = SPIB (Homo sapiens, UniProt Q01892 1-262)
Sequence of SPIB (Q01892 whole entry): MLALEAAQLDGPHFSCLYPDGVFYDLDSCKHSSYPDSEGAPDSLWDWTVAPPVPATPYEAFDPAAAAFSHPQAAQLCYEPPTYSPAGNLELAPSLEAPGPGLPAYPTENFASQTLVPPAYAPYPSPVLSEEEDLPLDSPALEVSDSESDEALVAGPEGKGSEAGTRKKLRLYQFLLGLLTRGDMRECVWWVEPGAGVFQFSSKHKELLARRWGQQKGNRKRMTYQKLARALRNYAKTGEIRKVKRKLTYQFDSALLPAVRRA
Summary of the method: as §1

ELK3 = biological target: T5, ELK3 (Homo sapiens, UniProt P41970 1-407)
T5 sequence: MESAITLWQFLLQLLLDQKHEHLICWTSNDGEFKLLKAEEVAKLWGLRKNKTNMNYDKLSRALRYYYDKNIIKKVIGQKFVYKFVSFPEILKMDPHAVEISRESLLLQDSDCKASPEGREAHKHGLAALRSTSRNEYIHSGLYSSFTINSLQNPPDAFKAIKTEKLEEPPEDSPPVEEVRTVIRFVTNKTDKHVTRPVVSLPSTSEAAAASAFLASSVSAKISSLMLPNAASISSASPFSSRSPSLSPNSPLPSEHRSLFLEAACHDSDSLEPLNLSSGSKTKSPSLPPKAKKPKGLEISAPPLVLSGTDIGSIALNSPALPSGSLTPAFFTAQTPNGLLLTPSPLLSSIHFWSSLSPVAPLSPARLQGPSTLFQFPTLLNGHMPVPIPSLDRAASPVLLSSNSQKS
Summary of the method: as §1

ETV5 = ETV5 (Homo sapiens, UniProt P41161 1-510)
Sequence of ETV5 (P41161 whole entry): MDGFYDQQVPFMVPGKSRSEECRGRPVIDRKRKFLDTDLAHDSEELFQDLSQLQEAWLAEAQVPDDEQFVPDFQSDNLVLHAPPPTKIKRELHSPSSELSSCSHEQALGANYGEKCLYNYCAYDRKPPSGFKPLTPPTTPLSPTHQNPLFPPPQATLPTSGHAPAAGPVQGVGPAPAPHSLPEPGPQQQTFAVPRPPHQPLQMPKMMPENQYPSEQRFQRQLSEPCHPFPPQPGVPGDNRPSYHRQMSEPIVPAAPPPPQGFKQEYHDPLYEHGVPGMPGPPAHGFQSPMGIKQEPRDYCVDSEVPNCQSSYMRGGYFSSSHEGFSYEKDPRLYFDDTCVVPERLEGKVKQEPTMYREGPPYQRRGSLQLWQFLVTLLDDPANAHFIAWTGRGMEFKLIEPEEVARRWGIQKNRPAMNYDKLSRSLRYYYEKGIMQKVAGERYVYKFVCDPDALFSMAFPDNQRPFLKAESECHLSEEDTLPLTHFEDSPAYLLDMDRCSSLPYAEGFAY
Summary of the method: as §1

SPIC = biological target: T6, SPIC (Homo sapiens, UniProt Q8N5J4 1-248)
T6 sequence: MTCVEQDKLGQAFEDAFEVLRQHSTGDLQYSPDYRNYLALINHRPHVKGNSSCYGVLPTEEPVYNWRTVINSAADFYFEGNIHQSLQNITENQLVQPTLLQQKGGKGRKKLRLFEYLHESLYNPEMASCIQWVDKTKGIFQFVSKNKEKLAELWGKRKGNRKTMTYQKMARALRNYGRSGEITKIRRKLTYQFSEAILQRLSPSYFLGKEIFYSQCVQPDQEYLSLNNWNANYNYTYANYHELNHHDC
Summary of the method: as §1

ELF4 = ELF4 (Homo sapiens, UniProt Q99607 1-663)
Sequence of ELF4 (Q99607 whole entry): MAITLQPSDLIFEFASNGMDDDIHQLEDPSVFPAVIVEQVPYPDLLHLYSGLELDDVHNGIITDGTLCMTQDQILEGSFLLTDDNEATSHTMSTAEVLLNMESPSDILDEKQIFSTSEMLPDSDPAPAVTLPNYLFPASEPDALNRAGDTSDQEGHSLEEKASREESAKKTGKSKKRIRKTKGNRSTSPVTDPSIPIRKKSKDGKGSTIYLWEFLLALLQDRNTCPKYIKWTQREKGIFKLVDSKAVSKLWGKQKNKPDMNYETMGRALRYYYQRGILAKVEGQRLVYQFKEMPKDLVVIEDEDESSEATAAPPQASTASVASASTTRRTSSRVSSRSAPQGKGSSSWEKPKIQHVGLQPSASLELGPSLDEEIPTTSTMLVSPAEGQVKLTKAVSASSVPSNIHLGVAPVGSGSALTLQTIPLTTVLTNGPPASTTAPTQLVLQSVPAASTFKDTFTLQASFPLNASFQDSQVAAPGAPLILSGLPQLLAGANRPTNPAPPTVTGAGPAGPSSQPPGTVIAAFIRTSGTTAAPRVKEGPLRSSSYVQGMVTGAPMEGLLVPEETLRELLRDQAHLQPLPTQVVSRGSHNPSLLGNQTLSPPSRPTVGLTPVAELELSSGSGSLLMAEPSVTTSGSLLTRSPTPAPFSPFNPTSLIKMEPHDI
Summary of the method: as §1

ELK4 = biological target: T7, ELK4 (Homo sapiens, UniProt P28324-2 1-405)
T7 sequence: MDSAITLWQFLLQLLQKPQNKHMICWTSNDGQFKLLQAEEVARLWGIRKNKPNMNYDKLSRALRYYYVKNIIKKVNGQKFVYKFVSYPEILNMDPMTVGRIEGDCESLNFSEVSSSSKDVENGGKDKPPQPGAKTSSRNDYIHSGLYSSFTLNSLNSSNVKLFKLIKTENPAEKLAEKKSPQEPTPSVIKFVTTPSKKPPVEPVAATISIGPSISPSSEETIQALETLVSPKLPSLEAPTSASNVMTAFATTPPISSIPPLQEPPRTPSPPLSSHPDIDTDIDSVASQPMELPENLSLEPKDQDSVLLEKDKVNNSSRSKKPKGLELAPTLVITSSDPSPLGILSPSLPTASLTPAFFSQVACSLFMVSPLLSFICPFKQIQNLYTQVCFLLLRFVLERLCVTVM
Summary of the method: as §1

ETV2 = biological target: T8, ETV2 (Homo sapiens, UniProt O00321 1-342)
T8 sequence: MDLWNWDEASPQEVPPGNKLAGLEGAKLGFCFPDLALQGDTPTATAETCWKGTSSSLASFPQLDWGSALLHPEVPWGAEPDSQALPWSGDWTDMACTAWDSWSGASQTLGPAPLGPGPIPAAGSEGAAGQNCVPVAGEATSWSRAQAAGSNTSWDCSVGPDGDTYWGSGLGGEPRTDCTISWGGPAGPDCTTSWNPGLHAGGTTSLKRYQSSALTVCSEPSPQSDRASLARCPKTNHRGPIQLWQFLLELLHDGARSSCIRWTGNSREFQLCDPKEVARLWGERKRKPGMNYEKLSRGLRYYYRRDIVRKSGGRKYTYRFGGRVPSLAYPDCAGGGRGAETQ
Summary of the method: as §1

ELF3 = biological target: T9, ELF3 (Homo sapiens, UniProt P78545 1-371)
T9 sequence: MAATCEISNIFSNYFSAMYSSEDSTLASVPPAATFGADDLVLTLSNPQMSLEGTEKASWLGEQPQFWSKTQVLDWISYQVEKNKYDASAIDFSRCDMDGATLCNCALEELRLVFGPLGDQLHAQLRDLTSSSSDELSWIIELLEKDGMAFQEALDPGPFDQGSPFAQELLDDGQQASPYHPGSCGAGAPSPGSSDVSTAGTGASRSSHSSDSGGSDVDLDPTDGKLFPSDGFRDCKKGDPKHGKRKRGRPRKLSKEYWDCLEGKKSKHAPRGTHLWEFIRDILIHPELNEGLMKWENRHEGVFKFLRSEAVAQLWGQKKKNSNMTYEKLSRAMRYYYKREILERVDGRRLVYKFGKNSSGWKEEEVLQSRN
Summary of the method: as §1

ETV1 = ETV1 (Homo sapiens, UniProt P50549 1-477)
Sequence of ETV1 (P50549 whole entry): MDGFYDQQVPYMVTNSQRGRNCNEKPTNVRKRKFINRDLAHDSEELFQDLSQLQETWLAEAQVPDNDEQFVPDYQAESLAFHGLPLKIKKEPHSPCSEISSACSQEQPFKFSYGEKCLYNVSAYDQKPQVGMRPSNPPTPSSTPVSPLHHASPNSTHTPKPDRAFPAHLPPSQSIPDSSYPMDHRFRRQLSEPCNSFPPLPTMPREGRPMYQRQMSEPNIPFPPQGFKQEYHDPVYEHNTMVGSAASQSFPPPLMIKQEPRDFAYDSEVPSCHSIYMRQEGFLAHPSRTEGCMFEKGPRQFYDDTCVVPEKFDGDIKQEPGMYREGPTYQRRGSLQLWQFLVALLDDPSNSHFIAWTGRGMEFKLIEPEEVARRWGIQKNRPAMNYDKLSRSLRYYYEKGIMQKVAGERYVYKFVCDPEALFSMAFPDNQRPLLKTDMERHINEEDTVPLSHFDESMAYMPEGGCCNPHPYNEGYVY
Summary of the method: as §1

EHF = biological target: T10, EHF (Homo sapiens, UniProt Q9NZC4 1-300)
T10 sequence: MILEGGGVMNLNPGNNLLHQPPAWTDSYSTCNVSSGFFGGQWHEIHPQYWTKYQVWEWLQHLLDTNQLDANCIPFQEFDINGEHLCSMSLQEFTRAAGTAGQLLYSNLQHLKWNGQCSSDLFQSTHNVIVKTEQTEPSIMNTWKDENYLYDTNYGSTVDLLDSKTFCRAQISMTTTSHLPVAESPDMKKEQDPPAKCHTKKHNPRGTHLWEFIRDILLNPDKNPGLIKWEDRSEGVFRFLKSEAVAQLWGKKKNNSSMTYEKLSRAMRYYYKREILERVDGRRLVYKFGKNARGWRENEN
Summary of the method: as §1

SPI1 = SPI1 (Homo sapiens, UniProt P17947 1-270)
Summary of the method: as §1

FEV = biological target: T11, FEV (Homo sapiens, UniProt Q99581 1-238)
T11 sequence: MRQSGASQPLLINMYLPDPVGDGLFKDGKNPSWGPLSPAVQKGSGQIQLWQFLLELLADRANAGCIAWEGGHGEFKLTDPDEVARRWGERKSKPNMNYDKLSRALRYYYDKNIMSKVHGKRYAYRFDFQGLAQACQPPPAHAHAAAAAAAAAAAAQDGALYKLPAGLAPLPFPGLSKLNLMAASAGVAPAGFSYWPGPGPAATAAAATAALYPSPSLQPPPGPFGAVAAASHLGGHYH
Summary of the method: as §1

Sequence | binding signal (FLI1) | binding signal (ELK1) | binding signal (GABPA) | binding signal (ERG) | binding signal (ELF1) | binding signal (SPIB) | binding signal (ELK3) | binding signal (ETV5) | binding signal (SPIC) | binding signal (ELF4) | binding signal (ELK4) | binding signal (ETV2) | binding signal (ELF3) | binding signal (ETV1) | binding signal (EHF) | binding signal (SPI1) | binding signal (FEV)
TAGGTC | 1.06 fold enrichment (6-mer frequency, TF over GST control) | 1.03 fold enrichment (6-mer frequency, TF over GST control) | 1.1 fold enrichment (6-mer frequency, TF over GST control) | 1.03 fold enrichment (6-mer frequency, TF over GST control) | 1.01 fold enrichment (6-mer frequency, TF over GST control) | 1.01 fold enrichment (6-mer frequency, TF over GST control) | 1.08 fold enrichment (6-mer frequency, TF over GST control) | 1.06 fold enrichment (6-mer frequency, TF over GST control) | 1.11 fold enrichment (6-mer frequency, TF over GST control) | 1.02 fold enrichment (6-mer frequency, TF over GST control) | 1.11 fold enrichment (6-mer frequency, TF over GST control) | 1.14 fold enrichment (6-mer frequency, TF over GST control) | 1.06 fold enrichment (6-mer frequency, TF over GST control) | 1.01 fold enrichment (6-mer frequency, TF over GST control) |  |  | 
CGCCAA | 1.03 fold enrichment (6-mer frequency, TF over GST control) | 1.02 fold enrichment (6-mer frequency, TF over GST control) | 1.03 fold enrichment (6-mer frequency, TF over GST control) |  | 1.08 fold enrichment (6-mer frequency, TF over GST control) | 1.02 fold enrichment (6-mer frequency, TF over GST control) | 1.06 fold enrichment (6-mer frequency, TF over GST control) | 1.02 fold enrichment (6-mer frequency, TF over GST control) | 1.11 fold enrichment (6-mer frequency, TF over GST control) | 1.09 fold enrichment (6-mer frequency, TF over GST control) | 1.04 fold enrichment (6-mer frequency, TF over GST control) | 1.03 fold enrichment (6-mer frequency, TF over GST control) | 1.12 fold enrichment (6-mer frequency, TF over GST control) |  | 1.04 fold enrichment (6-mer frequency, TF over GST control) | 1.04 fold enrichment (6-mer frequency, TF over GST control) | 1.05 fold enrichment (6-mer frequency, TF over GST control)
TGTGTT | 1.19 fold enrichment (6-mer frequency, TF over GST control) | 1.1 fold enrichment (6-mer frequency, TF over GST control) | 1.06 fold enrichment (6-mer frequency, TF over GST control) | 1.03 fold enrichment (6-mer frequency, TF over GST control) | 1.03 fold enrichment (6-mer frequency, TF over GST control) |  | 1.26 fold enrichment (6-mer frequency, TF over GST control) | 1.06 fold enrichment (6-mer frequency, TF over GST control) | 1.02 fold enrichment (6-mer frequency, TF over GST control) | 1.16 fold enrichment (6-mer frequency, TF over GST control) | 1.07 fold enrichment (6-mer frequency, TF over GST control) | 1.19 fold enrichment (6-mer frequency, TF over GST control) | 1.08 fold enrichment (6-mer frequency, TF over GST control) |  | 1.09 fold enrichment (6-mer frequency, TF over GST control) |  | 1.06 fold enrichment (6-mer frequency, TF over GST control)

Reference: article PMC7862700, “An all-to-all approach to the identification of sequence-specific readers for epigenetic DNA modifications on cytosine”
